Hits are enriched below; roughly 2.3% of the tested compounds scored in any of these assays.
CHO-K1 Ca antag = nonselective inhibitor or artifact in parental CHO-K1 cells | ATP-induced calcium, Fluo-8 fluorescence | hit rate 0.6% among 360,000 | inhibition, % at 3 µM;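 active means inhibition above a per-plate cutoff, the plate's mean sample inhibition plus 3 SD, cut at about 24% in these data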;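 further: 0% = DMSO plus EC80 ATP and 100% = DMSO alone without ATP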
M1 PAM parental = nonselective calcium activators in parental CHO-K1 cells, primary screen, counter-screen for M1 PAM project, cell-based, Fluo-8 calcium fluorescence, full deck, 1536-well; activation, % at 3 µM; hit rate 0.02% among 360,000; ATP EC20; 0% at ATP EC20, 100% at ATP max;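 active means activation above the run cutoff, the mean activation of all test compounds plus 3 SD, cut at about 40% in these data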;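 further: peak over basal fluorescence ratio in a 140 s read after ATP addition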
CHRM1 agonist = human M1 muscarinic receptor agonists, primary screen, Fluo-8 calcium fluorescence, CHO-K1 cells, HTS | activation, % at 3 µM | hit rate 0.33% among 360,000 | CHO-K1 hM1, agonist mode; 0% DMSO, 100% acetylcholine EC100 | Muscarinic acetylcholine receptor M1 (Homo sapiens), P11229;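 active means activation above the run's mean compound activation plus 3 SD, cut at about 16% in these data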;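 further: peak over basal fluorescence ratio within a 140 s kinetic read after compound addition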
Target sequence (P11229 whole entry, looked up): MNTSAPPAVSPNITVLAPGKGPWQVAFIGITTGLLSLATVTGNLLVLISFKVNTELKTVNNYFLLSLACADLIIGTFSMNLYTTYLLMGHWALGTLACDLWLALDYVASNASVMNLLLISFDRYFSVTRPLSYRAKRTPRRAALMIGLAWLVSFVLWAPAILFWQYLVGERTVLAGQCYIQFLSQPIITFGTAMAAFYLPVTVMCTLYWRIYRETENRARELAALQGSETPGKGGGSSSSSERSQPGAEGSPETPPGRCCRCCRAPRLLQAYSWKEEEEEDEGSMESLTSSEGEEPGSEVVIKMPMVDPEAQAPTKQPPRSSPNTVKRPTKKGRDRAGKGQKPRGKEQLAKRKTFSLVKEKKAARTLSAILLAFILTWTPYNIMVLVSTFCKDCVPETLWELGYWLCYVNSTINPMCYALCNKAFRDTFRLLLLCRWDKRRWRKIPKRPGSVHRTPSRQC
CHO-K1 Ca ag = counter-screen for M1 agonists: effect in parental CHO-K1 cells | Fluo-8 calcium fluorescence; scaled to maximal ATP response, vehicle zero | activation, % at 3 µM | hit rate 0.48% among 360,000 | AID 602248, 2012; in the data active means activation above about 15%;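 further: untransfected CHO-K1 host cells lacking M1 receptor as counterscreen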
CHRM1 antagonist = human M1 muscarinic receptor antagonists, primary screen, CHO-K1 cells, Fluo-8 calcium fluorescence, 1536-well; hit rate 1.3% among 360,000; Muscarinic acetylcholine receptor M1 (Homo sapiens), P11229; CHO-K1 hM1, ACh EC80 antagonist; inhibition, % at 3 µM;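 active means percent inhibition above its own plate's cutoff, namely the mean of that plate's compound wells plus 3 SD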;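 further: peak over basal fluorescence ratio during 140 s after agonist addition; 0% = ACh EC80 plus DMSO and 100% = DMSO alone without agonist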
M1 PAM = human M1 muscarinic receptor positive allosteric modulators, primary screen, CHO-K1 cells, Fluo-8 calcium fluorescence, 1536-well | CHO-K1 hM1, ACh EC20; 0% = ACh EC20, 100% = maximal ACh | activation, % at 3 µM | hit rate 0.088% among 360,000 | AID 588819, 2011; in the data active means activation above about 19%, passing the limit was not always enough
An asterisk follows results filed as active.

Results for O=C(/C(N=Nc1cccc([N+](=O)[O-])c1)=C(/O)c1ccc(Br)cc1)C(F)(F)F ?
CHO-K1 Ca antag: 21; M1 PAM parental: -17; CHRM1 agonist: -1; CHO-K1 Ca ag: 10; CHRM1 antagonist: 48*; M1 PAM: -20

Results for Clc1ccccc1OCCN1CCC(Cc2ccccc2)CC1 ?
CHO-K1 Ca antag: -18; M1 PAM parental: 24; CHRM1 agonist: -3; CHO-K1 Ca ag: 4; CHRM1 antagonist: 30*; M1 PAM: -14

How did CCCCOC(=O)CSc1nc(N)c(C#N)c(-c2ccc(OCC)cc2)c1C#N do in these assays?
CHO-K1 Ca antag: 27*; M1 PAM parental: -5; CHRM1 agonist: -2; CHO-K1 Ca ag: 0; CHRM1 antagonist: -17; M1 PAM: 1

Results for CNS(=O)(=O)c1ccc(CNC[C@H]2O[C@@H](n3cnc(C(N)=O)n3)[C@H](O)[C@@H]2O)cc1 ?
CHO-K1 Ca antag: -7; M1 PAM parental: 7; CHRM1 agonist: 0; CHO-K1 Ca ag: 1; CHRM1 antagonist: 0; M1 PAM: 3

How did CC(=O)c1ccc(OCC(=O)NCCC2=CCCCC2)cc1 do in these assays?
CHO-K1 Ca antag: -2; M1 PAM parental: -3; CHRM1 agonist: -6; CHO-K1 Ca ag: 1; CHRM1 antagonist: -19; M1 PAM: 24*

What do the screens show for `O=C(CCS(=O)(=O)c1ccc(Cl)cc1)N1CCCc2ccccc21`?
CHO-K1 Ca antag: 21; M1 PAM parental: -20; CHRM1 agonist: 5; CHO-K1 Ca ag: 0; CHRM1 antagonist: -13; M1 PAM: 20

What do the screens show for `O=C(NNC1CC(=O)N(c2ccc(Br)cc2)C1=O)c1cccnc1` (stereo not given)?
CHO-K1 Ca antag: -3; M1 PAM parental: -2; CHRM1 agonist: -5; CHO-K1 Ca ag: 1; CHRM1 antagonist: -12; M1 PAM: 5

How did CC1(C)CC(=O)C2=C(C1)N=C1SCCC(=O)N1C2c1ccccc1 (stereo not given) do in these assays?
CHO-K1 Ca antag: -11; M1 PAM parental: 0; CHRM1 agonist: -8; CHO-K1 Ca ag: 0; CHRM1 antagonist: 36*; M1 PAM: -15

Results for Cc1csc2ncnc(NNC(=O)c3ccc(Cl)cc3)c12 ?
CHO-K1 Ca antag: 8; M1 PAM parental: -12; CHRM1 agonist: 4; CHO-K1 Ca ag: 19*; CHRM1 antagonist: 43*; M1 PAM: -21

What do the screens show for `O=S(=O)(c1cccs1)N1CCN(CC(O)COc2cc(Cl)ccc2Cl)CC1` (stereo not given)?
CHO-K1 Ca antag: 23; M1 PAM parental: 3; CHRM1 agonist: 7; CHO-K1 Ca ag: 9; CHRM1 antagonist: 23*; M1 PAM: -13

How did CCN1CCN(c2ccc(N3CCN(S(=O)(=O)c4cccc([N+](=O)[O-])c4)CC3)nn2)CC1 do in these assays?
CHO-K1 Ca antag: -4; M1 PAM parental: 7; CHRM1 agonist: -10; CHO-K1 Ca ag: 1; CHRM1 antagonist: 34*; M1 PAM: -23

How did CCN1CCN(c2ccc(S(=O)(=O)N3CCOCC3)cc2NC(=O)c2ccccc2OC(F)F)CC1 do in these assays?
CHO-K1 Ca antag: -8; M1 PAM parental: 10; CHRM1 agonist: 20*; CHO-K1 Ca ag: 2; CHRM1 antagonist: -5; M1 PAM: 4

How did S=C(NCc1ccc(Cl)cc1)Nc1ccccc1 do in these assays?
CHO-K1 Ca antag: 1; M1 PAM parental: 10; CHRM1 agonist: -3; CHO-K1 Ca ag: 9; CHRM1 antagonist: 2; M1 PAM: -8

Results for C=CCc1ccccc1OCC(O)CN1CCN(c2ccc(C)cc2)CC1 (stereo not given) ?
CHO-K1 Ca antag: -15; M1 PAM parental: 0; CHRM1 agonist: -2; CHO-K1 Ca ag: 0; CHRM1 antagonist: 7; M1 PAM: -7

Results for COCC(=O)N1CCC(c2nc3ccccc3[nH]2)CC1 ?
CHO-K1 Ca antag: -8; M1 PAM parental: -2; CHRM1 agonist: 20*; CHO-K1 Ca ag: 1; CHRM1 antagonist: -5; M1 PAM: 0

Results for Cc1ccc(CS(=O)(=O)c2ncc(Cl)c(C(=O)Nc3ccc(OC(F)F)cc3)n2)cc1 ?
CHO-K1 Ca antag: 24*; M1 PAM parental: -28; CHRM1 agonist: -3; CHO-K1 Ca ag: -1; CHRM1 antagonist: 16; M1 PAM: 2

Results for CC(C)(C)c1ccc(C(=O)N2CCC2(C)C(=O)NS(=O)(=O)c2ccc(C#N)cc2)cc1 (stereo not given) ?
CHO-K1 Ca antag: -5; M1 PAM parental: 3; CHRM1 agonist: -2; CHO-K1 Ca ag: 0; CHRM1 antagonist: -13; M1 PAM: 11

Results for CCN(CC)S(=O)(=O)c1cccc(-c2nnc(SCCOc3ccccc3)o2)c1 ?
CHO-K1 Ca antag: 47*; M1 PAM parental: 7; CHRM1 agonist: 0; CHO-K1 Ca ag: 1; CHRM1 antagonist: -15; M1 PAM: -4

What do the screens show for `COc1ccc(-c2cn(CCC(=O)NCc3ccc(C)cc3)c(CCN)n2)cc1`?
CHO-K1 Ca antag: -6; M1 PAM parental: 3; CHRM1 agonist: -8; CHO-K1 Ca ag: 0; CHRM1 antagonist: 4; M1 PAM: -5

What do the screens show for `CC(C)CN1C(=O)c2ccc(C(=O)Nc3ccncc3)cc2C1=O`?
CHO-K1 Ca antag: -16; M1 PAM parental: 0; CHRM1 agonist: 1; CHO-K1 Ca ag: 18*; CHRM1 antagonist: 9; M1 PAM: -7

How did CCn1c(NCc2ccccn2)nc2ccccc21 do in these assays?
CHO-K1 Ca antag: 24*; M1 PAM parental: -8; CHRM1 agonist: -2; CHO-K1 Ca ag: 0; CHRM1 antagonist: 1; M1 PAM: 5

What do the screens show for `CCOc1ccc(-n2c(SCC(=O)NC)nnc2-c2ccco2)cc1`?
CHO-K1 Ca antag: 10; M1 PAM parental: -15; CHRM1 agonist: -1; CHO-K1 Ca ag: 0; CHRM1 antagonist: -16; M1 PAM: 12

Results for O=S(=O)(Nc1ccc(Nc2ccccc2)cc1)c1ccc(F)cc1 ?
CHO-K1 Ca antag: 24*; M1 PAM parental: -26; CHRM1 agonist: 0; CHO-K1 Ca ag: -1; CHRM1 antagonist: -10; M1 PAM: 9

How did COC(=O)[C@]1(C)N[C@H](CN(C)C(=O)NC(C)C)[C@@H]2C(=O)N(C)C(=O)[C@@H]21 do in these assays?
CHO-K1 Ca antag: -5; M1 PAM parental: 8; CHRM1 agonist: -4; CHO-K1 Ca ag: 0; CHRM1 antagonist: -14; M1 PAM: 10

Results for Cn1c2ccccc2c2n[nH]c(=S)nc21 ?
CHO-K1 Ca antag: 7; M1 PAM parental: 12; CHRM1 agonist: -4; CHO-K1 Ca ag: 15*; CHRM1 antagonist: -7; M1 PAM: 8

Results for COc1ccc(CN2CCC(C)CC2)cc1OCc1ccccc1 ?
CHO-K1 Ca antag: -18; M1 PAM parental: 28; CHRM1 agonist: -8; CHO-K1 Ca ag: 1; CHRM1 antagonist: -7; M1 PAM: -2

Source: PubChem (The Scripps Research Institute Molecular Screening Center)
